Drawing on ChEMBL document CHEMBL2218924, “A broad activity screen in support of a chemogenomic map for kinase signalling research and drug discovery” (Biochem J, 2013), this text covers residual activity for 7 compounds.

The target of experiment [1] is T1, MAP kinase-activated protein kinase 5 (Homo sapiens) (UniProt Q8IW41).
T1 sequence (whole entry): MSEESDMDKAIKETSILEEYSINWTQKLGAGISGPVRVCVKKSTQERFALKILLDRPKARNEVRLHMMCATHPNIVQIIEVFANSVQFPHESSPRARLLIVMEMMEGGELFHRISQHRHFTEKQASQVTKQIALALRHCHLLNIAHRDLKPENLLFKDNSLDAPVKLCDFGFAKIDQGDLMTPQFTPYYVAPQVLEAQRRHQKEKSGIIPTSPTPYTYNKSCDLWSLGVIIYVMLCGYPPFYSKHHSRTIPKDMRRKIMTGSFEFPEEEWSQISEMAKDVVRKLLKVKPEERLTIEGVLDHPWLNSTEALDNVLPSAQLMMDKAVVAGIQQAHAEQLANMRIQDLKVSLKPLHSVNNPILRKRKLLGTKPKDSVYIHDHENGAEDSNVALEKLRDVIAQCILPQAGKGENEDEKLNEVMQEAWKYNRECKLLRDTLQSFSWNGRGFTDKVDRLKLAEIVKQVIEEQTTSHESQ
To be noted: at 1 µM.

Experiment [2] has as its target T1, MAP kinase-activated protein kinase 5 (Homo sapiens). To be noted: at 10 µM.
Experiment [3] addresses Serine/threonine-protein kinase N2 (Homo sapiens) (UniProt Q16513). To be noted: at 1 µM.
For experiment [4] the target is unchanged. To be noted: at 10 µM.
Experiment [5] addresses Tyrosine-protein kinase FRK (Homo sapiens) (UniProt P42685). To be noted: at 1 µM.
The target is the same in experiment [6]. To be noted: at 10 µM.
Experiment [7] deals with T2, Phosphorylase b kinase gamma catalytic chain, liver/testis isoform (Homo sapiens) (UniProt P15735).
T2 sequence (whole entry): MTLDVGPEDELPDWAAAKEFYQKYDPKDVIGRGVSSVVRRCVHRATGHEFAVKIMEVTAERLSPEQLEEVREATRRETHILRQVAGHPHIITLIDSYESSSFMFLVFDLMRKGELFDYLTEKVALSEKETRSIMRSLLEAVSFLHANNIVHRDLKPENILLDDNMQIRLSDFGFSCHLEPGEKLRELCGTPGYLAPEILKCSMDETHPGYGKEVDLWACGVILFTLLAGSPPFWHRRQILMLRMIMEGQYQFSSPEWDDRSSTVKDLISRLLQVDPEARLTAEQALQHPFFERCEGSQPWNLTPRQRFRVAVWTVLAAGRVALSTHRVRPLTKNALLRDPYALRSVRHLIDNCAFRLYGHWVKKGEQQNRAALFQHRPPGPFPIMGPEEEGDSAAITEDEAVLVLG
To be noted: at 1 µM.

Experiment [8] has as its target T2, Phosphorylase b kinase gamma catalytic chain, liver/testis isoform (Homo sapiens). To be noted: at 10 µM.
Experiment [9] has as its target Serine/threonine-protein kinase pim-1 (Homo sapiens) (UniProt P11309). To be noted: at 1 µM.
The target is the same in experiment [10]. To be noted: at 10 µM.
In experiment [11] the target is Serine/threonine-protein kinase pim-2 (Homo sapiens) (UniProt Q9P1W9). To be noted: at 1 µM.
Serine/threonine-protein kinase pim-2 (Homo sapiens), sequence (Q9P1W9 whole entry, looked up): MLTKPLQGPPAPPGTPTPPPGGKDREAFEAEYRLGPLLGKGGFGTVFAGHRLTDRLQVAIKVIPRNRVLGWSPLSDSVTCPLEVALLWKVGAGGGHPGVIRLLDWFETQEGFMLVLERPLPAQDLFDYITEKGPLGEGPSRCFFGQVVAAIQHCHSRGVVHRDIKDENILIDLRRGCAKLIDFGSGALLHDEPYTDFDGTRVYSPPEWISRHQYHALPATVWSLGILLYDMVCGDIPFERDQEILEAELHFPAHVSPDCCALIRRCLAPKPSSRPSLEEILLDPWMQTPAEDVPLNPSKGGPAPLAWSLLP
Experiment [12] has as its target Serine/threonine-protein kinase pim-3 (Homo sapiens) (UniProt Q86V86). To be noted: at 1 µM.
Experiment [13] shares this target. To be noted: at 10 µM.
The target of experiment [14] is T3, cGMP-dependent protein kinase 1 (Homo sapiens) (UniProt Q13976).
T3 sequence (whole entry): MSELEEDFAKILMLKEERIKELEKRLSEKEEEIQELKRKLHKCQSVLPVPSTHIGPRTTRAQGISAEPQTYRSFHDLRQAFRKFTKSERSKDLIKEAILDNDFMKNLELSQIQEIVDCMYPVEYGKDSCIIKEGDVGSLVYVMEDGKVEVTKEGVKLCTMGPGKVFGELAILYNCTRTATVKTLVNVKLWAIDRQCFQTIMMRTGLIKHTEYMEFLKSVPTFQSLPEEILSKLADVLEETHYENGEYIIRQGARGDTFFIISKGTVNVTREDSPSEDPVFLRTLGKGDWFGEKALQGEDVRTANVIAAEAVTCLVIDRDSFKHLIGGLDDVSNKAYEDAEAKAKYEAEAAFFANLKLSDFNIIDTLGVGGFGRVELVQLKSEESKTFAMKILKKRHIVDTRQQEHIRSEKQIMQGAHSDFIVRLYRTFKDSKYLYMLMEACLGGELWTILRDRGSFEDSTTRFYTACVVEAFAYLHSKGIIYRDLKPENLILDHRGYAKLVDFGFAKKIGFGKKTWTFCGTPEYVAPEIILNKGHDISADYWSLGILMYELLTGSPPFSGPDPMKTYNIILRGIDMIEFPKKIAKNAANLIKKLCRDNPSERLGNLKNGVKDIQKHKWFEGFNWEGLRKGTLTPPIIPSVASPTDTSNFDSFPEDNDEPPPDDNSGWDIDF
To be noted: at 10 µM.

For experiment [15], the target named is Serine/threonine-protein kinase pim-2 (Homo sapiens) (UniProt Q9P1W9). To be noted: at 10 µM.
Experiment [16] deals with Serine/threonine-protein kinase PLK1 (Homo sapiens) (UniProt P53350). To be noted: at 1 µM.
Serine/threonine-protein kinase PLK1 (Homo sapiens), sequence (P53350 whole entry): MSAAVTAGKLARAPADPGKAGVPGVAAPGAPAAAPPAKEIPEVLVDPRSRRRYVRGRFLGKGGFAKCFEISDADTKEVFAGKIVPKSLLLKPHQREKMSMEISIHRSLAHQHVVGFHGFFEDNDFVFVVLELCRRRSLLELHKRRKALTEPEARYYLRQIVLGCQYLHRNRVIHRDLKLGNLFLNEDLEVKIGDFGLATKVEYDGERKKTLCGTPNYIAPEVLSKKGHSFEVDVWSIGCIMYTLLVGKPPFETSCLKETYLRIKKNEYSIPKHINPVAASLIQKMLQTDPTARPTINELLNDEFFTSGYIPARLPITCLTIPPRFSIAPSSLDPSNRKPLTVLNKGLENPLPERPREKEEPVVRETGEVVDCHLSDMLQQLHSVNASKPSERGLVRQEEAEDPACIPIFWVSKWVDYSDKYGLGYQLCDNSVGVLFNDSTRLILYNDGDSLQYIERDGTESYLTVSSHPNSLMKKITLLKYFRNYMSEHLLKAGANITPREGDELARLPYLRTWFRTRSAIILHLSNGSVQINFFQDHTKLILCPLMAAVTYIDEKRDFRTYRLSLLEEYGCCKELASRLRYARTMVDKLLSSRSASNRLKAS
For experiment [17] the target is unchanged. To be noted: at 10 µM.
Experiment [18] concerns the target T3, cGMP-dependent protein kinase 1 (Homo sapiens). To be noted: at 1 µM.
For experiment [19] the target is unchanged. To be noted: at 10 µM. The source holds these as a separate data set.
For experiment [20] the target is unchanged. To be noted: at 1 µM. This is another data set of the same source.

Serine/threonine-protein kinase N2 (Homo sapiens), sequence (Q16513 whole entry, looked up): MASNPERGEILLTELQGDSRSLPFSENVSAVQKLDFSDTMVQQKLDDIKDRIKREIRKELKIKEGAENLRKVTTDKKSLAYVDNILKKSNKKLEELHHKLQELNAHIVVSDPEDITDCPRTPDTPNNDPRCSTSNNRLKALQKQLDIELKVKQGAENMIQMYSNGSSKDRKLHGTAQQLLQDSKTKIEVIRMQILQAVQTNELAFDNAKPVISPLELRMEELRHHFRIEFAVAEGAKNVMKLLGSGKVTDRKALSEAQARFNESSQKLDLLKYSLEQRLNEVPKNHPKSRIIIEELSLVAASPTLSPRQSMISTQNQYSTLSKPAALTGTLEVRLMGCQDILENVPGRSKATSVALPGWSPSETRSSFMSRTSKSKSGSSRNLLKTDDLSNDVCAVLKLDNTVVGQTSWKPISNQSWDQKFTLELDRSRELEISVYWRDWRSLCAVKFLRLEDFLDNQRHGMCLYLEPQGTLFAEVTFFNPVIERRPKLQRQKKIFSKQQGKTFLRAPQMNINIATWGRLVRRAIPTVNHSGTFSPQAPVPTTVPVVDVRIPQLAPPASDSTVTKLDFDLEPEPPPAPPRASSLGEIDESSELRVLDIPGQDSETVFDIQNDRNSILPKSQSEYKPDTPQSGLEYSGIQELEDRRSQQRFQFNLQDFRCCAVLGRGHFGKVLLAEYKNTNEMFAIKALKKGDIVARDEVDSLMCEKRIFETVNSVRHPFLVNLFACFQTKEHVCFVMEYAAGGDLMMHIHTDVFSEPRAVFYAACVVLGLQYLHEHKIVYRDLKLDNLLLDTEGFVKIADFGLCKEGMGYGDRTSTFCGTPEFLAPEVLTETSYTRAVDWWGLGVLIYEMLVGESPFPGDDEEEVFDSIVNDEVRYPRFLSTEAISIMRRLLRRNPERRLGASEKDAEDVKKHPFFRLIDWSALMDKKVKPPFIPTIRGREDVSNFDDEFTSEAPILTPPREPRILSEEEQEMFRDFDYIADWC
Tyrosine-protein kinase FRK (Homo sapiens), sequence (P42685 whole entry): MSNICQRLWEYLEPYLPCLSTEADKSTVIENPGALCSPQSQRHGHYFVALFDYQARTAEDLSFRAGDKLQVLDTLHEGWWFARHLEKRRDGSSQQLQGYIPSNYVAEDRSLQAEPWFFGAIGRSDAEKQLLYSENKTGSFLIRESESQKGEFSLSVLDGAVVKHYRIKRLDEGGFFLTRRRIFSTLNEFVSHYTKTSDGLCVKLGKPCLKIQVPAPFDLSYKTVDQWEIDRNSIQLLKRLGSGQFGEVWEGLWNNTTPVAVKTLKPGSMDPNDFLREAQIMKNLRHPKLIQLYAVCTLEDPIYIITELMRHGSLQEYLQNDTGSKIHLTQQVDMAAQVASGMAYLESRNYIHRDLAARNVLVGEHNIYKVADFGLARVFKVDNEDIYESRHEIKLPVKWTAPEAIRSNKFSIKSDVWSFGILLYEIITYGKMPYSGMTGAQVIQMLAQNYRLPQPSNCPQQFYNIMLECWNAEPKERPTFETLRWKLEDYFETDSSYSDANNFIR
Serine/threonine-protein kinase pim-1 (Homo sapiens), sequence (P11309 whole entry, looked up): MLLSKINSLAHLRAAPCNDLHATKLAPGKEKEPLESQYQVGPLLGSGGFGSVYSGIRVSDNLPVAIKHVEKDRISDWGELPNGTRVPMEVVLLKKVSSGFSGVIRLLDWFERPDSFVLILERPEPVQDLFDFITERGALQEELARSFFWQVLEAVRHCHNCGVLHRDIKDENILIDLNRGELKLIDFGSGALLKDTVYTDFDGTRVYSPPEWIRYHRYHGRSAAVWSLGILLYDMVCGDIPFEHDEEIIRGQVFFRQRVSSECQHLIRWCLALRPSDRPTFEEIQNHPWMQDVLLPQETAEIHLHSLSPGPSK

For `Nc1nc(Nc2ccc(S(N)(=O)=O)cc2)nn1C(=S)Nc1c(F)cccc1F`, the residual activity in experiment [1] turned out to be 32%; in experiment [2], 2%; in experiment [3] it was 5%; in experiment [4], 2%; in experiment [5] it was 20%; in [6], 0%. For the same compound, the residual activity in [7] stood at 86%; in experiment [8] it was 31%; in experiment [9], 96%; in [10], 77%; in experiment [11], 125%; in [12], 95%. Besides, the residual activity in experiment [13] was 95%.
Regarding `Nc1cccc(-c2cc3c(Oc4cccc(O)c4)ncnc3[nH]2)c1`, the residual activity is 91% in [14]; 100% in experiment [1]; 71% in [2]; 98% in experiment [3]; 67% in experiment [4]; 1% in experiment [5]. Moreover, the residual activity is 0% in [6]; 120% in experiment [7]; 91% in [8]; 75% in experiment [9]; 34% in experiment [10]; 118% in experiment [11]. The residual activity in [15] came out at 84%; in experiment [12], 86%; in [13], 91%; in experiment [16], 78%; in experiment [17] it was 83%.
On to `O=C1Nc2ccccc2/C1=C1/Nc2ccccc2/C1=N\OCCC(O)CO` (centres undefined), for which the residual activity came out at 56% in experiment [18]; 19% in [19]; 44% in experiment [20]; 9% in [14]; 27% in experiment [2]; 76% in experiment [3]. Besides, the residual activity is 53% in [4]; 11% in experiment [5]; 1% in experiment [6]; 21% in experiment [7]; 5% in experiment [8]; 58% in experiment [9]. Besides, the residual activity in experiment [10] was found to be 11%; in [11], 98%; in experiment [15], 44%; in experiment [12], 75%; in experiment [13], 64%; in experiment [16] it was 72%. For the same compound, in [17], the residual activity turned out to be 75%.
As to `CN(C)CCCn1cc(C2=C(c3c[nH]c4ccccc34)C(=O)NC2=O)c2ccccc21`, the residual activity in experiment [18] turned out to be 60%; in experiment [19], 14%; in experiment [20], 34%; in experiment [14], 6%; in experiment [1], 125%; in experiment [2], 107%. In addition, the residual activity in experiment [3] was found to be 23%; in experiment [4], 6%; in experiment [6], 84%; in experiment [7], 88%; in [8], 63%; in experiment [11], 15%. For the same compound, the residual activity in experiment [15] came to 4%; in [12] it was 22%; in experiment [13], 5%; in experiment [16], 114%; in experiment [17] it was 84%.
As for `Cn1cc(/C=C2\C(=O)Nc3ccc(S(N)(=O)=O)cc32)c2ccccc21`, the residual activity in [18] worked out at 103%; in experiment [19], 101%; in experiment [20], 77%; in experiment [14], 54%; in [1], 62%; in experiment [2], 54%. Further, the residual activity in experiment [3] turned out to be 58%; in experiment [4], 23%; in experiment [5] it was 74%; in experiment [6], 35%; in experiment [7], 24%; in [8] it was 9%. In addition, the residual activity in experiment [9] was 76%; in experiment [10], 111%; in [11], 109%; in experiment [15], 97%; in [12] it was 102%; in experiment [16], 109%. Moreover, the residual activity in [17] was found to be 93%.
Regarding `COc1ccc(C(=O)Nc2sc3c(c2C(N)=O)CCCC3)cc1OC`, the residual activity in experiment [18] stood at 104%; in [19] it was 88%; in experiment [20], 79%; in experiment [14], 90%; in [1], 59%; in [2] it was 76%. Besides, the residual activity in [3] worked out at 88%; in [4] it was 114%; in [5], 91%; in experiment [6], 80%; in [7], 78%; in [8], 84%. The residual activity in experiment [9] turned out to be 80%; in experiment [10] it was 97%; in [11] it was 87%; in experiment [15], 114%; in [12] it was 92%; in [13], 97%. Also, the residual activity in experiment [16] stood at 94%; in experiment [17] it was 75%.
With `c1ccc2c(-c3ccncc3)c[nH]c2c1`, the residual activity in experiment [18] was 76%; in experiment [19], 23%; in [20], 54%; in [14], 12%; in experiment [1] it was 87%; in experiment [2], 90%. Besides, the residual activity in experiment [3] is 30%; in [4], 8%; in [5], 88%; in experiment [6], 97%; in [7], 103%; in experiment [8] it was 86%. Besides, the residual activity in experiment [9] is 97%; in [10] it was 49%; in experiment [11], 97%; in [12], 91%; in [13], 86%; in experiment [16] it was 86%. Besides, the residual activity in [17] turned out to be 65%.
